Results on 18 compounds are retold here after PubChem BioAssay (EPA / NIEHS).

Calls of active or inactive are those of the source. Rule for the calls, unless noted: active = hit-call score of the fitted dose curve at least 0.9, where 1 is the maximum; inactive = score below 0.9.

Assay [1] concerns the target Peroxisome proliferator-activated receptor gamma (Homo sapiens) (UniProt P37231). Kind of assay: OT_PPARg_PPARgSRC1_1440: Odyssey Thera (OT) 24-hour Protein-Complementation Assay for Peroxisome Proliferator-activated Receptor Gamma/ SRC-1 Co-activator (AID 2283388; active = hit-call score of the fitted dose curve at least 0.9, where 1 is the maximum;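 note: nuclear to cytoplasmic ratio of reconstituted Venus YFP fluorescence in fixed imaged cells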). In a few lines:
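Readout: nuclear-to-cytoplasmic 488 nm fluorescence ratio, ≥350 cells per image, 8 images per well, after 24 h compound exposure of HEK293T expressing PPARg/SRC-1 split-YFP fusions. Activity fitted in positive direction against DMSO.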

The nature of assay [2]: CEETOX_H295R_11DCORT: CeeTox H295R High-throughput Steroidogenesis Assay for 11-Deoxycortisol (11DCORT) (AID 2283432).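 For AC50: 11-deoxycortisol secreted into the medium measured by LC-MS/MS.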 The settings on record: actives raise or lower the signal. Put shortly:
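H295R cells; 10 uM forskolin prestim 48 h; compound in 0.1% DMSO 48 h; media extracted with MTBE; 11-deoxycortisol by LC-MS/MS, 7-point standard curve; gain/loss vs DMSO baseline; viability by MTT in same wells.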

Assay [3] can be described thus: CEETOX_H295R_OHPREG: CeeTox H295R High-throughput Steroidogenesis Assay for OH-Pregnenolone (OHPREG) (AID 2283434). To be noted: actives raise or lower the signal. Put shortly:
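Secreted 17alpha-hydroxypregnenolone measured by HPLC-MS/MS after liquid-liquid extraction. Human adrenal H295R cells received 48 h forskolin (10 uM) stimulation before 48 h chemical exposure at 0.1% final DMSO; MTT viability in same wells; bidirectional fit against DMSO.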

Assay [4] is described as follows: CEETOX_H295R_OHPROG: CeeTox H295R High-throughput Steroidogenesis Assay for OH-Progesterone (OHPROG) (AID 2283435).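 For AC50: 17alpha-hydroxyprogesterone secreted into medium measured by HPLC-MS/MS.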 To be noted: actives raise or lower the signal. In a few lines:
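Medium steroid levels read by LC-MS/MS after 48 h chemical treatment (0.1% DMSO) of human adrenal H295R cells that had been forskolin-primed (10 uM, 48 h). Gain or loss fitted against DMSO; MTT cytotoxicity checked per well.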

Assay [5] can be described thus: CEETOX_H295R_CORTIC: CeeTox H295R High-throughput Steroidogenesis Assay for Corticosterone (CORTIC) (AID 2283437). To be noted: actives raise or lower the signal. In a few lines:
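Medium corticosterone was quantified by tandem mass spectrometry following 48 hours of chemical exposure (0.1% DMSO) in human H295R cells previously stimulated 48 hours with 10 uM forskolin. Viability checked by MTT; chemicals diluted and retested when viability fell below 70%.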

A short description of assay [6]: CEETOX_H295R_DOC: CeeTox H295R High-throughput Steroidogenesis Assay for DOC (AID 2283439). The settings on record: actives raise or lower the signal. In a few lines: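 11-Deoxycorticosterone quantified in medium by MTBE extraction and HPLC-MS/MS after 48 h chemical exposure (0.1% DMSO) of forskolin-primed (10 uM, 48 h) H295R cells. Same-well MTT viability; data fitted bidirectionally against DMSO.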

Assay [7] is described as follows: CEETOX_H295R_PROG: CeeTox H295R High-throughput Steroidogenesis Assay for Progesterone (PROG) (AID 2283442).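 For AC50: human H295R adrenal cells primed with 10 µM forskolin before dosing.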 The settings on record: actives raise or lower the signal. In a few lines: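 Progesterone read-out: HPLC-MS/MS on MTBE extracts of conditioned medium after 48 h chemical exposure of forskolin-primed (10 uM, 48 h) H295R cells. Gain or loss of signal was fitted relative to DMSO baseline.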

A short description of assay [8]: CEETOX_H295R_ANDR: CeeTox H295R High-throughput Steroidogenesis Assay for Androstenedione (ANDR) (AID 2283436). The settings on record: actives raise or lower the signal. Put shortly: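 Medium from 48 h chemical-treated H295R adrenal cells was extracted with MTBE and androstenedione measured by LC-MS/MS. Activity was fit in both directions relative to DMSO. Cytotoxic concentrations were re-tested after dilution until MTT viability reached ≥70%.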

Assay [9] is described as follows: CEETOX_H295R_TESTO: CeeTox H295R High-throughput Steroidogenesis Assay for Testosterone (TESTO) (AID 2283457).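 For AC50: cells exposed to chemicals for 48 h before medium collection.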 The settings on record: actives raise or lower the signal. In a few lines: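 Readout: testosterone quantified by HPLC-MS/MS (C18, ESI positive) after MTBE liquid-liquid extraction of culture medium. Cells were H295R, 48 h chemical exposure per OECD 456 with modifications. Gain or loss of signal fitted relative to DMSO.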

Chain of Peroxisome proliferator-activated receptor gamma (Homo sapiens) (P37231 whole entry, looked up, the tested form may be a part): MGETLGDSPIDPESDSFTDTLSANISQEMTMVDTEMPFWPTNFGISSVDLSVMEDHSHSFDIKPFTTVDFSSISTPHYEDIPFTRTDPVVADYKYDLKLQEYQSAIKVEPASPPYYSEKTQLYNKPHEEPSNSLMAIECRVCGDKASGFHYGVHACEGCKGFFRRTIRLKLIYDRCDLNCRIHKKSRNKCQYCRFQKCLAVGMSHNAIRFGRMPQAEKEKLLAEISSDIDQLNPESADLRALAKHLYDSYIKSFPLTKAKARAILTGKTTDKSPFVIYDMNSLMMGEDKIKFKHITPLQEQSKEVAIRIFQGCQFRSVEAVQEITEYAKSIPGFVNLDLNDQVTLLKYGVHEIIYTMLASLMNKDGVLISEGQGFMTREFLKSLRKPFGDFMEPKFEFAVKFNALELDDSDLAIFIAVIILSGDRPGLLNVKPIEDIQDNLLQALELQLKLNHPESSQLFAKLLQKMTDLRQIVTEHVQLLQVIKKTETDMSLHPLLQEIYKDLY

Turning to `O=P(O)(O)O`, in assay [1], the outcome was inactive.

`O=[N+]([O-])c1ccc(O)cc1C(F)(F)F`: the call in assay [1] was inactive.

`CCCCCCC(=O)c1ccccc1`: the call in assay [1] was inactive.

For `CCOc1ccccc1O`, the compound was called inactive in assay [1].

Consider `C=C1C[C@]23C[C@@]1(O)CC[C@H]2[C@@]12C=C[C@H](O)[C@@](C)(C(=O)O1)[C@H]2[C@@H]3C(=O)O`, for which the call in assay [1] was inactive.

Consider `CCNCCO`, for which the compound was classed as inactive in assay [1].

In the case of `CCOC(=O)c1ccc(N)cc1`, the compound was classed as inactive in assay [1].

As to `CCCC(=O)OC(C)(C)Cc1ccccc1`, the compound was called inactive in assay [1].

The AC50 is the midpoint of the concentration-response curve, whichever way the signal moves. Turning to `COCCc1ccc(OCC(O)CNC(C)C)cc1` (stereo unspecified), the values for the AC50 in assay [2] and in [4] were 28.6 µM (active) and 50 µM (active), respectively. Also, the call in [3], in assay [5], in [6] and in assay [7] was inactive.

As to `BrCc1cccc(Oc2ccccc2)c1`, the result in [1], in assay [2], in [3], in [6] and in assay [7] was inactive. In addition, the AC50 in assay [4] is 36.5 µM (active); in assay [8], 38.2 µM (active); in assay [5], 32.7 µM (active); in [9], 34.5 µM (active).

For the compound `OC[C@H]1O[C@@H]2O[C@H]3[C@H](O)[C@@H](O)[C@@H](O[C@H]4[C@H](O)[C@@H](O)[C@@H](O[C@H]5[C@H](O)[C@@H](O)[C@@H](O[C@H]6[C@H](O)[C@@H](O)[C@@H](O[C@H]7[C@H](O)[C@@H](O)[C@@H](O[C@H]8[C@H](O)[C@@H](O)[C@@H](O[C@H]9[C@H](O)[C@@H](O)[C@@H](O[C@H]1[C@H](O)[C@H]2O)O[C@@H]9CO)O[C@@H]8CO)O[C@@H]7CO)O[C@@H]6CO)O[C@@H]5CO)O[C@@H]4CO)O[C@@H]3CO`, in [1], the compound was classed as inactive.

Turning to `CC(CN=Cc1ccccc1O)N=Cc1ccccc1O` (stereo unspecified), the call in assay [1], in [3], in assay [5] and in [7] was inactive. Besides, the AC50 in assay [2] is 3.89 µM (active); in [4], 1.97 µM (active); in assay [6] it was 1.7 µM (active).

Regarding `CC(C)Nc1nc(N)nc(Cl)n1`, the compound was called inactive in assay [1], in assay [2], in [3], in assay [4], in [5] and in [6]. The result in assay [7] was inactive.

For `CS(C)=O`, the compound was classed as inactive in [1].

On to `COc1ccc(CCN2CCC(Nc3nc4ccccc4n3Cc3ccc(F)cc3)CC2)cc1`, for which the AC50 in [2] is 1.49 µM (active); in assay [3], 0.698 µM (active); in assay [4], 1.41 µM (active); in assay [5], 1.48 µM (active); in assay [6], 1.52 µM (active); in assay [7], 0.789 µM (active).

Turning to `C=C1CC[C@H](O)C/C1=C/C=C1\CCC[C@]2(C)[C@@H]([C@H](C)/C=C/[C@H](C)C(C)C)CC[C@@H]12`, the compound was called inactive in assay [1] and in assay [5]. Besides, the AC50 in assay [2] was 19.8 µM (active); in assay [3] it was 4.66 µM (active); in [4], 12.3 µM (active); in assay [6] it was 87.2 µM (active); in assay [7] it was 84.3 µM (active).

`CC1CC(O)CC(C)(C)C1` (stereo unspecified): the compound was classed as inactive in [1].

For `CCC(C)c1cc([N+](=O)[O-])cc([N+](=O)[O-])c1OC(=O)OC(C)C` (stereo unspecified), the compound was classed as inactive in [2], in [3], in assay [4], in assay [8], in [5] and in [6]. Also, the compound was classed as inactive in [7] and in [9].
